Screening data deposited in PubChem BioAssay by Broad Institute.
RAD52 inh: RAD52 DNA annealing inhibitors, primary screen, biochemical, FRET, single point, set 2; recombinant RAD52 DNA annealing, FRET fluorescence; inhibition, % at 18.7 µM; 360,000 compounds, 0.46% hits; AID 651710, 2012;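 active = every replicate showing at least 50% inhibition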
RAD54 inh: inhibitors of human RAD54 branch migration, primary screen, biochemical, fluorescence, single point. RAD54 Holliday junction branch migration, FAM/BHQ fluorescence. inhibition, % at 10.4 µM. 360,000 compounds, 0.14% hits. AID 602329, 2012;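 active = mean normalized replicate activity at least 40 and at least half of replicates scoring 40 or more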;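 also: 0% = median of neutral control wells and 100% = median of positive control wells; inhibitors cause a drop in the FAM fluorescence signal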
ERAP1 HTS inh: human ERAP1 aminopeptidase inhibitors, primary screen, biochemical, single point, plate reader | Endoplasmic reticulum aminopeptidase 1 (Homo sapiens), Q9NZ08 | recombinant ERAP1, Leu-AMC fluorescence, 60 min | inhibition, % at 10.7 µM | 340,000 compounds, 0.15% hits | AID 652197, 2013;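 active = mean replicate inhibition of at least 30%, or all replicates individually reaching that 30% level; inactive = mean below 30% and not every replicate reaching it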;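 also: 0% = neutral control wells and 100% = L-leucinethiol positive control wells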
GSIS activator: GLuc luminescence reporter in INS-1E cells, primary screen for activators of glucose-dependent secretion of insulin; AID 743287, 2014; activation, % at 16.6 µM; INS-1E GLuc reporter insulin secretion, 2-3 h; 370,000 compounds, 0.61% hits;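 active = lowest replicate activation of at least 40%, so every replicate reaches that level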;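 also: 0% = median of neutral control wells and 100% = median of IBMX positive control wells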
MLL AF4-AF9 inh: inhibitors of AF4 peptide binding to AF9, primary screen, biochemical, AlphaScreen, biotin-AF4 peptide, FLAG-AF9, single point | 350,000 compounds, 0.47% hits | inhibition, % at 10 µM | Protein AF-9 (Homo sapiens), P42568;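 active = every replicate reaching a set inhibition limit, whatever the replicate mean, cut at about 25% in these data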;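 also: 0% = plate neutral control median and 100% = total signal loss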
Target sequence (P42568 whole entry, looked up): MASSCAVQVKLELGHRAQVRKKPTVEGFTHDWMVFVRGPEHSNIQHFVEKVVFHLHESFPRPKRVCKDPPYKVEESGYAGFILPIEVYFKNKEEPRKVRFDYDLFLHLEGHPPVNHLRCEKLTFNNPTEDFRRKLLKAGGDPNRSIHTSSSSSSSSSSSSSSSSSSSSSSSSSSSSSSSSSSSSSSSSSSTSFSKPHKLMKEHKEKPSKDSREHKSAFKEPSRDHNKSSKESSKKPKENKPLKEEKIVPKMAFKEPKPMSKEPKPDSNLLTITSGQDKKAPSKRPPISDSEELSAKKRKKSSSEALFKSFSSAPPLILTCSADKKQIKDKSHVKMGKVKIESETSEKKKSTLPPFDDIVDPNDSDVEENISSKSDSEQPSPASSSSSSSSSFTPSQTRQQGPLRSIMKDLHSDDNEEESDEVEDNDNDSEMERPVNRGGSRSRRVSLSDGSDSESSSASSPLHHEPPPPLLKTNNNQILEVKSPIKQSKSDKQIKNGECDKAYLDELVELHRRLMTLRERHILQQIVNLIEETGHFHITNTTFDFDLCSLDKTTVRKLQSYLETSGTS
PGC1a acetyl inh: inhibitors of PGC1a acetylation signal, primary screen, cell-based, U2OS, AlphaScreen, inhibitor mode; AID 651687, 2012; AlphaScreen anti-acetyl-lysine; with virally co-expressed GCN5 acetyltransferase; 350,000 compounds, 0.17% hits; inhibition, % at 15.6 µM;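 active = every replicate shows inhibition of at least 40%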;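 also: 0% = neutral control wells and 100% = positive control wells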
Starred values were filed as active, the others as inactive; · = no result given. Shown are actives, neighbours in structure and some others; about 1.4% of the full set was active somewhere.

SMILES | RAD52 inh | RAD54 inh | ERAP1 HTS inh | GSIS activator | MLL AF4-AF9 inh | PGC1a acetyl inh
Cc1ccsc1/C=N/n1c(-c2ccncc2)n[nH]c1=S | · | 9 | · | 48* | · | -1
CCS(=O)(=O)N1CCCCN2[C@H](C1)[C@@H](c1ccc(-c3ccccc3C)cc1)[C@@H]2CO | -19 | -1 | 2 | 1 | -6 | 3
O=[N+]([O-])c1cccc(-c2nc(-c3ccccc3)c(-c3cccs3)[nH]2)c1 | · | 6 | · | 48* | · | -13
CCN1CCN(c2ncc(C(=O)Nc3cc(Cl)ccc3OC)c3ccccc23)CC1 | · | 11 | · | 0 | · | 93*
CC(C)c1ccc(NC(=O)c2ccc3c(c2)CCN3S(C)(=O)=O)cc1 | -9 | -13 | 1 | 1 | -3 | 82*
CN(C)CC#Cc1ccc([C@H]2[C@@H](CO)N3CCCCN(S(=O)(=O)c4ccccc4F)C[C@@H]23)cc1 | · | · | · | 1 | · | ·
CO[C@H]1CN(C)C(=O)c2ccc(NC(=O)Nc3ccc(Cl)cc3)cc2OC[C@H](C)NC[C@H]1C | · | · | · | -4 | · | 12
O=C(CCN1CCOCC1)c1ccc(N2CCCCC2)cc1 | -12 | -2 | -1 | 51* | -31 | 12
CCCNC(=O)N1[C@@H](CO)[C@H](c2ccccc2)C12CN(C(=O)c1cccnc1)C2 | · | · | · | 9 | · | ·
N#C/C(=C\c1cn(CCOc2ccccc2)c2ccccc12)C(=O)NCc1cccs1 | · | -10 | · | 99* | · | ·
C[C@@H]1CN(C)C(=O)c2cccc(N)c2O[C@H]1CN(C)S(C)(=O)=O | · | · | · | 17 | · | ·
C[C@H]1CCCCO[C@@H](CN(C)C(=O)NC2CCCCC2)[C@@H](C)CN([C@@H](C)CO)C(=O)c2cc(NC(=O)c3ccccc3)ccc2O1 | · | -8 | · | -12 | · | 0
O=C(Nc1ccccc1)N1CCCCN2[C@H](C1)[C@H](c1ccc(-c3ccccc3F)cc1)[C@@H]2CO | -1 | -1 | -1 | -14 | 0 | 1
Cc1cc(=O)[nH]c2c1c(C)nn2C1CCCC1 | · | 1 | · | 53* | · | -97
Cc1cccc(OCC(=O)Nc2ccc(NC(=O)c3ccco3)cc2)c1 | -3 | -5 | -3 | 75* | -1 | ·
O=C(C[C@H]1C=C[C@H](NC(=O)Nc2cc(F)ccc2F)[C@@H](CO)O1)NCCCN1CCOCC1 | -2 | 4 | -2 | -8 | -2 | 5
O=S(=O)(Cc1ccccc1)NCC[C@@H]1CC[C@H](NS(=O)(=O)c2ccccc2)[C@@H](CO)O1 | -33 | -7 | -3 | -1 | 0 | 7
CC(C)(C)c1ccc(-c2cc(NC(=O)Cc3c[nH]c4ccccc34)ccc2Nc2cccnc2)cc1 | -80 | · | 0 | 57* | · | ·
C[C@@H]1CN([C@@H](C)CO)C(=O)c2cccc(NC(=O)Nc3cccc4ccccc34)c2O[C@@H]1CN(C)Cc1ccc(C(=O)Nc2ccccc2N)cc1 | 37 | · | · | 3 | 1 | -24
O=C(NCC1CC1)[C@H]1[C@H](CO)[C@H]2Cn3c(ccc(-c4cccnc4)c3=O)[C@@H]1N2C(=O)C1CCCC1 | -5 | · | -3 | 1 | -3 | ·
C[C@H]1CCCCO[C@H](CN(C)Cc2ccc(C(F)(F)F)cc2)[C@@H](C)CN([C@@H](C)CO)C(=O)c2cc(N(C)C)ccc2O1 | 19 | 4 | 2 | -30 | 33* | -4
Cc1cccc(N=C2NC(=O)/C(=C/c3cccnc3)S2)c1 | -42 | · | 0 | 45* | · | ·
Cc1cc(S(=O)(=O)NC(C)C)ccc1OCC(=O)Nc1ccc2c(c1)OCCO2 | -11 | · | 4 | 12 | -1 | 110*
C[C@H](CO)N1C[C@H](C)[C@H](CN(C)S(=O)(=O)c2ccccc2)Oc2ccc(NS(=O)(=O)c3cn(C)cn3)cc2CC1=O | -3 | 1 | 0 | 6 | -2 | -4
C[n+]1cccc(C(=O)NNC(=O)C23CC4CC(CC(C4)C2)C3)c1 | 0 | · | 109* | 9 | -3 | -6
SMILES | RAD52 inh | RAD54 inh | ERAP1 HTS inh | GSIS activator | MLL AF4-AF9 inh | PGC1a acetyl inh
O=S(=O)(Nc1ccc(-c2ccc3nncn3n2)cc1)c1ccccc1Cl | -8 | · | 0 | 40* | -36 | ·
O=C(C[C@@H]1CC[C@@H](NS(=O)(=O)c2ccccc2)[C@@H](CO)O1)N1CCN(c2ccccc2)CC1 | -4 | · | 1 | 15 | -1 | -2
COc1cc(CN2CCc3ccccc3C2)ccc1O | -3 | · | 1 | 77* | -2 | 24
O=C1C(Cl)=C(N2CCOCC2)C(=O)N1c1cccc(Cl)c1 | · | -3 | · | 45* | · | -5
CO[C@H]1CN(C)C(=O)c2cc(NC(C)=O)ccc2OC[C@@H](C)N(C(=O)Cc2ccccn2)C[C@@H]1C | -20 | 4 | 2 | 5 | 29* | -5
CNC[C@@H]1Oc2cc(C#Cc3cccc(OC)c3)ccc2S(=O)(=O)N([C@H](C)CO)C[C@H]1C | -22 | -3 | -2 | 4 | 11 | -35
CN(C)CC#Cc1ccc([C@@H]2[C@@H](CO)N3CCCCN(CC4CCOCC4)C[C@@H]23)cc1 | 2 | -12 | · | 9 | · | 4
C(=C\c1ccccc1)/C=N/N1CCN(Cc2ccccc2)CC1 | -8 | · | -4 | -8 | 44* | 6
C[C@H](CO)N1C[C@H](C)[C@H](CN(C)C(=O)Nc2ccc(N3CCN(C)CC3)cc2)OCc2cn(nn2)CCCC1=O | 16 | 0 | 0 | 20 | 4 | 0
COCCn1c(=N)c(C(=O)NCCc2ccccc2)cc2c(=O)n3cccc(C)c3nc21 | · | · | · | · | · | -18
O=C1CCCC2=C1C(c1ccc(Br)cc1)c1c([nH]c(=S)[nH]c1=O)N2 (stereo not drawn) | · | 6 | · | · | · | -12
COc1nc(OC)nc(N2CCC(C(=O)NCc3ccco3)CC2)n1 | · | -6 | · | · | · | -7
Cc1cc(C)n2nc(-c3ccc(Cl)cc3)cc2n1 | -9 | 9 | 3 | -1 | 5 | ·
CC(C)NC(=O)N(C)C[C@H]1Oc2ccc(NC(=O)Cc3cn(C)c4ccccc34)cc2C(=O)N([C@@H](C)CO)C[C@H]1C | 16 | 5 | 1 | -14 | -11 | -2
CCCc1nc(SCC(=O)c2ccccc2)c2c(=O)n(C)c(=O)n(C)c2n1 | -10 | 4 | 4 | 8 | -16 | 2
CCc1cc2ccc(OC)cc2nc1SCC(=O)Nc1cc(C)on1 | · | -3 | · | 48* | · | -1
COc1ccccc1N=Nc1ccc(O)c2ncccc12 | -59 | -3 | 2 | -4 | 72* | 13
COc1ccc2c3c(n(C)c2c1)[C@@H](CO)N(Cc1ccccc1)CC31CN(S(C)(=O)=O)C1 | · | · | · | 2 | 4 | 1
Cc1cc(=O)c2c(N(C)C)cccc2[nH]1 | 19 | 34 | -49 | 18 | 32* | 5
COc1ccc2c3c(n(C)c2c1)[C@H](CO)N(Cc1ccc(F)cc1)CC31CCN(CC2CC2)CC1 | 6 | · | -2 | -10 | 7 | -28
